Experimental data as given in PubChem BioAssay (EPA / NIEHS).
Inconclusive results are not listed. The source made the active and inactive calls. Rule for the calls, unless noted: active = hit-call score of the fitted dose curve at least 0.9, where 1 is the maximum; inactive = score below 0.9.

Read-out: Vascular cell adhesion molecule 1 (VCAM1), VCAM1 (gene 7412)
Assay: BSK_LPS_VCAM1: BioMAP Diversity Plus: LPS Assay for Vascular cell adhesion molecule 1 (VCAM1) Biomarker Activity (AID 2283086)
Conditions: primary human HUVEC with PBMC; actives raise or lower the signal
Method in brief: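 VCAM-1 quantified by ELISA in an LPS-activated co-culture of human endothelial cells and peripheral blood mononuclear cells, read 24 h post-treatment. Fitted in both directions versus DMSO; parallel SRB staining flags overt cytotoxicity.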

Sequence of E-selectin (Homo sapiens) (P16581 whole entry, looked up): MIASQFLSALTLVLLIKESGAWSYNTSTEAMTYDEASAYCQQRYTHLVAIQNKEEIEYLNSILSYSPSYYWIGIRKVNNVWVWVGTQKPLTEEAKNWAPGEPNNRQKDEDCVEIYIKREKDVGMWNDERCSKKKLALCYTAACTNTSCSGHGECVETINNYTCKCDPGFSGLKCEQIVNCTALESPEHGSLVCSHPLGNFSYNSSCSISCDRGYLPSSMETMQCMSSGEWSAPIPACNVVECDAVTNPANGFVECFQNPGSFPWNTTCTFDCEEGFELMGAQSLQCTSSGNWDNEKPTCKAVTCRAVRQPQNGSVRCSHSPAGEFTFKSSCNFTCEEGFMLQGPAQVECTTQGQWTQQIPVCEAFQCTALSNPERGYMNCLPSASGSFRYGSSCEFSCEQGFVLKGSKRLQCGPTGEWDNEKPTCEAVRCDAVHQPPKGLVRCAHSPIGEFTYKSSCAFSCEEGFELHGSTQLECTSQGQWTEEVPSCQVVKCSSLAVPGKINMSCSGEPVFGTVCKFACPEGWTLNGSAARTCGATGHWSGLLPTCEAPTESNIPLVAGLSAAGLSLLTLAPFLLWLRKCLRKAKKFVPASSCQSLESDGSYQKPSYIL

Compound | AC50 | outcome
CCCCCCCCCCCC#N | 33.6 µM (active) | 
CC(C)CCCCCCCOC(=O)c1ccccc1C(=O)OCCCCCCCC(C)C |  | inactive
O=[N+]([O-])C=Cc1ccccc1 | 8.21 µM (active) | 
O=[N+]([O-])c1ccc(Cl)cc1 |  | inactive
Nc1ccc(-c2ccc(N)c(N)c2)cc1N | 20 µM (active) | 

Read-out: CD38, CD38 (gene 952)
Assay: BSK_SAg_CD38: BioMAP Diversity Plus: SAg Assay for CD38 Biomarker Activity (AID 2283087)
Conditions: primary human HUVEC with PBMC; actives raise or lower the signal
Method in brief: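 CD38 quantified by ELISA (fluorescence) in a superantigen-activated endothelial cell–PBMC co-culture at 24 h post-dose. Activity fitted in both directions relative to DMSO; parallel SRB and Alamar Blue cytotoxicity read-outs.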

Compound | AC50 | outcome
CCCCCCCCCCCC#N | 35.6 µM (active) | 
CC(C)CCCCCCCOC(=O)c1ccccc1C(=O)OCCCCCCCC(C)C |  | inactive
O=[N+]([O-])C=Cc1ccccc1 | 24.9 µM (active) | 
O=[N+]([O-])c1ccc(Cl)cc1 |  | inactive
Nc1ccc(-c2ccc(N)c(N)c2)cc1N |  | inactive

Read-out: CD69, CD69 (gene 969)
Assay: BSK_SAg_CD69: BioMAP Diversity Plus: SAg Assay for CD69 Biomarker Activity (AID 2283089);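 for AC50: cell surface CD69 protein quantified by ELISA with fluorescence detection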
Conditions: primary human HUVEC with PBMC; actives raise or lower the signal
Method in brief: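 HUVEC co-cultured with PBMC were dosed with chemical, and CD69 was measured by ELISA with fluorescence read-out 24 h later. Bidirectional curve fitting used DMSO as negative control and activity baseline.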

Compound | AC50 | outcome
CCCCCCCCCCCC#N | 33.7 µM (active) | 
CC(C)CCCCCCCOC(=O)c1ccccc1C(=O)OCCCCCCCC(C)C |  | inactive
O=[N+]([O-])C=Cc1ccccc1 | 20 µM (active) | 
O=[N+]([O-])c1ccc(Cl)cc1 |  | inactive
Nc1ccc(-c2ccc(N)c(N)c2)cc1N | 12.7 µM (active) | 

Read-out: Monocyte Chemoattractant Protein-1 (MCP1), CCL2 (gene 6347)
Assay: BSK_SAg_MCP1: BioMAP Diversity Plus: SAg Assay for Monocyte Chemoattractant Protein-1 (MCP1) Biomarker Activity (AID 2283090)
Conditions: primary human HUVEC with PBMC; actives raise or lower the signal
Method in brief: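 Values derive from bidirectional fitting of ELISA-measured MCP1 against DMSO controls. Readings were taken 24 h after dosing human vascular endothelial cells co-cultured with peripheral blood mononuclear cells under superantigen stimulation.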

Compound | AC50 | outcome
CCCCCCCCCCCC#N | 33 µM (active) | 
CC(C)CCCCCCCOC(=O)c1ccccc1C(=O)OCCCCCCCC(C)C |  | inactive
O=[N+]([O-])C=Cc1ccccc1 | 20 µM (active) | 
O=[N+]([O-])c1ccc(Cl)cc1 |  | inactive
Nc1ccc(-c2ccc(N)c(N)c2)cc1N |  | inactive

Read-out: E-selectin (Homo sapiens) (UniProt P16581)
Assay: BSK_SAg_Eselectin: BioMAP Diversity Plus: SAg Assay for Eselectin Biomarker Activity (AID 2283091)
Conditions: primary human HUVEC with PBMC; actives raise or lower the signal
Method in brief: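 E-selectin ELISA readout at 24 h post-dosing in human umbilical vein endothelial cell/PBMC co-culture; gain or loss of signal fitted relative to DMSO baseline.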

Compound | AC50 | outcome
CCCCCCCCCCCC#N | 31.3 µM (active) | 
CC(C)CCCCCCCOC(=O)c1ccccc1C(=O)OCCCCCCCC(C)C |  | inactive
O=[N+]([O-])C=Cc1ccccc1 | 20 µM (active) | 
O=[N+]([O-])c1ccc(Cl)cc1 |  | inactive
Nc1ccc(-c2ccc(N)c(N)c2)cc1N | 11.7 µM (active) | 

Read-out: Monokine induced gamma interferon (MIG), CXCL9 (gene 4283)
Assay: BSK_SAg_MIG: BioMAP Diversity Plus: SAg Assay for Monokine induced gamma interferon (MIG) Biomarker Activity (AID 2283092)
Conditions: primary human HUVEC with PBMC; actives raise or lower the signal
Method in brief: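 HUVEC plus human PBMC co-culture, chemicals dosed and MIG (CXCL9) quantified by ELISA at 24 h. Bidirectional curve fitting against DMSO as negative control and baseline, so both gain and loss of signal count as activity.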

Compound | outcome | AC50
CCCCCCCCCCCC#N | inactive | 
CC(C)CCCCCCCOC(=O)c1ccccc1C(=O)OCCCCCCCC(C)C | inactive | 
O=[N+]([O-])C=Cc1ccccc1 |  | 20 µM (active)
O=[N+]([O-])c1ccc(Cl)cc1 | inactive | 
Nc1ccc(-c2ccc(N)c(N)c2)cc1N | inactive | 

Read-out: not listed separately
Assay: BSK_SAg_PBMCCytotoxicity: PBMC Cytotoxicity Assessment in the BioMAP Diversity Plus: SAg Assay (AID 2283093);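 note: fitted both ways against DMSO so a hit may be loss or gain of signal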;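 for AC50: PBMC superantigen activated with SEB plus TSST-1 one hour after compound addition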
Conditions: primary human HUVEC with PBMC
Method in brief: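 PBMC viability by Alamar Blue reduction, fluorescence read at 546/580 nm after 6 h dye exposure. Cells were dosed 1 h before SEB plus TSST-1 activation (20 ng/mL final each), then held 90 h; endothelial/PBMC human co-culture.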

Compound | AC50 | outcome
CCCCCCCCCCCC#N | 32 µM (active) | 
CC(C)CCCCCCCOC(=O)c1ccccc1C(=O)OCCCCCCCC(C)C |  | inactive
O=[N+]([O-])C=Cc1ccccc1 | 13 µM (active) | 
O=[N+]([O-])c1ccc(Cl)cc1 |  | inactive
Nc1ccc(-c2ccc(N)c(N)c2)cc1N |  | inactive

Read-out: Interleukin-8 (IL8), CXCL8 (gene 3576)
Assay: BSK_SAg_IL8: BioMAP Diversity Plus: SAg Assay for Interleukin-8 (IL8) Biomarker Activity (AID 2283094)
Conditions: primary human HUVEC with PBMC; actives raise or lower the signal
Method in brief: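 ELISA readout of IL-8 from a superantigen-activated endothelial/PBMC primary human co-culture, taken 24 h post-dosing and fitted in both directions against DMSO; parallel SRB total-protein staining flags overt cytotoxicity.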

Compound | AC50 | outcome
CCCCCCCCCCCC#N | 32.7 µM (active) | 
CC(C)CCCCCCCOC(=O)c1ccccc1C(=O)OCCCCCCCC(C)C |  | inactive
O=[N+]([O-])C=Cc1ccccc1 | 11.3 µM (active) | 
O=[N+]([O-])c1ccc(Cl)cc1 |  | inactive
Nc1ccc(-c2ccc(N)c(N)c2)cc1N |  | inactive

Read-out: not listed separately
Assay: BSK_SAg_Proliferation: Cell Proliferation Assessment in the BioMAP Diversity Plus: SAg Assay (AID 2283095);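 note: relative cell number as total protein by SRB absorbance in sub-confluent culture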
Conditions: primary human HUVEC with PBMC
Method in brief: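 Relative cell number in the endothelial cell/PBMC co-culture was quantified at 96 h by SRB staining (0.1% SRB, 10% TCA fixation, read at 560 nm). Curves were fitted in both directions relative to DMSO baseline.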

Compound | outcome | AC50
CC(C)CCCCCCCOC(=O)c1ccccc1C(=O)OCCCCCCCC(C)C | inactive | 
O=[N+]([O-])C=Cc1ccccc1 |  | 3.07 µM (active)
O=[N+]([O-])c1ccc(Cl)cc1 | inactive | 
Nc1ccc(-c2ccc(N)c(N)c2)cc1N | inactive | 

Read-out: not listed separately
Assay: BSK_SAg_SRB: Viability Assessment in the BioMAP Diversity Plus: SAg Assay (AID 2283096);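 note: cells read one day after compound addition; hits may be either gain or loss of signal compared with DMSO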
Conditions: primary human HUVEC with PBMC
Method in brief: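 Compounds were added to a human vascular co-culture of umbilical vein endothelium and PBMC. After 24 h, parallel cultures were fixed with 10% TCA, stained with 0.1% sulforhodamine B and read at 560 nm. Gain or loss of signal was fitted relative to DMSO.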

Compound | outcome | AC50
CCCCCCCCCCCC#N | inactive | 
CC(C)CCCCCCCOC(=O)c1ccccc1C(=O)OCCCCCCCC(C)C | inactive | 
O=[N+]([O-])C=Cc1ccccc1 |  | 12.6 µM (active)
O=[N+]([O-])c1ccc(Cl)cc1 | inactive | 
Nc1ccc(-c2ccc(N)c(N)c2)cc1N | inactive | 

Target: human Phosphodiesterase 10 (PDE10), PDE10A (gene 10846) (UniProt Q9Y233)
Sequence (Q9Y233 whole entry, looked up): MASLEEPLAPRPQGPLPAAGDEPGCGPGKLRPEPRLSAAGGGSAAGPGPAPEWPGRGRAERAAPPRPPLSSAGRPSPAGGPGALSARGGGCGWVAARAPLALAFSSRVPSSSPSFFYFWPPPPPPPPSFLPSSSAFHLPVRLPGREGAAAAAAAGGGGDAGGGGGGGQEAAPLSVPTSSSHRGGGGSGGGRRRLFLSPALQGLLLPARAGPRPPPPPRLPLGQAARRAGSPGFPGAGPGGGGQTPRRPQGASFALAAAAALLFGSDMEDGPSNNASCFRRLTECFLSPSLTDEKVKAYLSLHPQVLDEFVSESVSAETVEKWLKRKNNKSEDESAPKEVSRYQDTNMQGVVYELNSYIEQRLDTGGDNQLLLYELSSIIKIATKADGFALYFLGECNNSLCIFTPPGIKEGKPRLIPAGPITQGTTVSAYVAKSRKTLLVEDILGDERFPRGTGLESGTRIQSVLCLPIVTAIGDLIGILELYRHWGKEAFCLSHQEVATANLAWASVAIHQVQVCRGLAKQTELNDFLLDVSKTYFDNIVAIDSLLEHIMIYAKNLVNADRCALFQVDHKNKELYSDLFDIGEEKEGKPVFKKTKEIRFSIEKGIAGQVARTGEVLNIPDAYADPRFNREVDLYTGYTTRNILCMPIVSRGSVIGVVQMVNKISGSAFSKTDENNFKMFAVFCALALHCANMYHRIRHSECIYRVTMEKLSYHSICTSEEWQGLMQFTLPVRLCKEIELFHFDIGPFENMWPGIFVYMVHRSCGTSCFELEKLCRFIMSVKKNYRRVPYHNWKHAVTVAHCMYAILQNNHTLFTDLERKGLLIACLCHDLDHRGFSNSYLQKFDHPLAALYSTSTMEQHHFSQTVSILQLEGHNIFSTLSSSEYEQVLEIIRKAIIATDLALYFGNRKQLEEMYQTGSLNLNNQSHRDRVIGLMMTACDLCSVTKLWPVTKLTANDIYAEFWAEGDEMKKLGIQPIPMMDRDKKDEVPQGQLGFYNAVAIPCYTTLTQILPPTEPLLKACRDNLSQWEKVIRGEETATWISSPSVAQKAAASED
Assay: NVS_ENZ_hPDE10: NovaScreen (NVS) Enzymatic Assay for human Phosphodiesterase 10 (PDE10) (AID 2283195; active = hit-call score of the fitted dose curve at least 0.9, where 1 is the maximum)
Conditions: not given
Method in brief: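 Biochemical single-readout PDE10A assay, cell-free, extracted protein. Compounds first screened at 25 uM in duplicate, hits then titrated to 50 uM max. Activity measured after 1 h; loss-of-signal fitted against DMSO negative control.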

Compound | outcome | AC50
CCCCCCCCCCCC#N | inactive | 
C=CC(=O)OC | inactive | 
O=[N+]([O-])C=Cc1ccccc1 | inactive | 
O=[N+]([O-])c1ccc(Cl)cc1 | inactive | 
Nc1ccc(-c2ccc(N)c(N)c2)cc1N |  | 6.79 µM (active)

Target: rat Thyrotropin Releasing Hormone Receptor (TRH), Trhr (gene 25570) (UniProt Q01717)
Sequence (Q01717 whole entry, looked up): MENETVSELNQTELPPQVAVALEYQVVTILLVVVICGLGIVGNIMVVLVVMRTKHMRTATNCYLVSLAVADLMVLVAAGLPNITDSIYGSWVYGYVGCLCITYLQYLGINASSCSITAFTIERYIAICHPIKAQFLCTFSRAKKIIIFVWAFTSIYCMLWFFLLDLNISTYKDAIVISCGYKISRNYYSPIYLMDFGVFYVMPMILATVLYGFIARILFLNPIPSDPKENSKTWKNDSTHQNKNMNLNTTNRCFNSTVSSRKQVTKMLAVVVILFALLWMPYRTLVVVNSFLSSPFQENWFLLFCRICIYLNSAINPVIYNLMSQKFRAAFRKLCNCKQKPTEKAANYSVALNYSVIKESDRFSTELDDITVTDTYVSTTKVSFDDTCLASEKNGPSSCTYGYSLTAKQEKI
Assay: NVS_GPCR_rTRH: NovaScreen (NVS) G Protein-Coupled Receptor Assay for rat Thyrotropin Releasing Hormone Receptor (TRH) (AID 2283329; active = hit-call score of the fitted dose curve at least 0.9, where 1 is the maximum;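 note: hit means lower bound tracer signal versus DMSO baseline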)
Conditions: not given
Method in brief: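 Rat forebrain membranes; radioligand displacement at TRH receptor by filter-based scintillation counting, read 4 h after dosing. Duplicate single-point screen at 25 uM, actives rerun in concentration series; loss of signal relative to DMSO.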

Compound | outcome
CC1CCCC1.[C-]#[O+].[C-]#[O+].[C-]#[O+].[Mn] | inactive
CC(=O)C=Cc1ccccc1 | inactive
Nc1cc(Cl)cc(Cl)c1 | inactive
CC(=O)c1cc2c(cc1C)C(C)(C)C(C)CC2(C)C (stereo unspecified) | inactive
C=CC(=O)OCCO | inactive
CCCCCCCCCCCCCCCC[N+](C)(C)C | inactive

Target: Androgen Receptor/SRC-1 Co-activator, AR (gene 367) (UniProt P10275)
Sequence (P10275 whole entry, looked up): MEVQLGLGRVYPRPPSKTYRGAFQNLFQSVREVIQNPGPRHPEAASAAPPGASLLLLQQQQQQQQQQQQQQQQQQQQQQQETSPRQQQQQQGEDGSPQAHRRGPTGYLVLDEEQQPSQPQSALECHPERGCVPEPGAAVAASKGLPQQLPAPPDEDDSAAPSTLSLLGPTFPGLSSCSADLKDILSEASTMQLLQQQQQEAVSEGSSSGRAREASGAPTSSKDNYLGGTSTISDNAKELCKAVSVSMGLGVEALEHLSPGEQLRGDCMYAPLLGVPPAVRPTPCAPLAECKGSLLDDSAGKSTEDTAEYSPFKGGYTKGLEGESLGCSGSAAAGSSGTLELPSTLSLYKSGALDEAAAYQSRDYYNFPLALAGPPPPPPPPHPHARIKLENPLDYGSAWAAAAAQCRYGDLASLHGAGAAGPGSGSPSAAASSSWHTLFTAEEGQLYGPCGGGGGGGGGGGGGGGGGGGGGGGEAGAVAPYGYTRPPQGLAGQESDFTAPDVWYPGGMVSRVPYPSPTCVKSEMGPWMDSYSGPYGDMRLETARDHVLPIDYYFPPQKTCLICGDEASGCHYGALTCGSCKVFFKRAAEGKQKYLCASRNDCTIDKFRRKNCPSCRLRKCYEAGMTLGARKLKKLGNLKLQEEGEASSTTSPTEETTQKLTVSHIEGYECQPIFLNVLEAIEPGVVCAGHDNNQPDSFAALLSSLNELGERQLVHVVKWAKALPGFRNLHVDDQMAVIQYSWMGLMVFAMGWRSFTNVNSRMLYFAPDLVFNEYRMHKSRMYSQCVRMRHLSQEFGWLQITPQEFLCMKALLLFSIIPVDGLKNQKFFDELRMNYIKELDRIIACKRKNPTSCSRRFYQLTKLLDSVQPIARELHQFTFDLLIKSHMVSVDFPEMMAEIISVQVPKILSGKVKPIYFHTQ
Assay: OT_AR_ARSRC1_0960: Odyssey Thera (OT) 16-hour HEK293T Protein-Complementation Assay for Androgen Receptor/SRC-1 Co-activator (AID 2283353; active = hit-call score of the fitted dose curve at least 0.9, where 1 is the maximum;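 note: actives raise the signal above DMSO so potency reflects increased AR and SRC-1 complex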)
Conditions: not given
Method in brief: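 Endpoint is gain-of-signal N/C fluorescence ratio in the 488 nm channel versus DMSO, from at least 400 cells per image, measured 16 h post-dosing. Cells: HEK293T stably carrying split-Venus AR/SRC-1 complementation constructs.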

Compound | outcome
CN(C)N | inactive
Cc1ccc(C)c2ccccc12 | inactive
c1ccc2c(c1)CCCC2 | inactive

Target: Androgen Receptor/SRC-1 Co-activator, AR (gene 367) (UniProt P10275)
Assay: OT_AR_ARSRC1_0480: Odyssey Thera (OT) 8-hour HEK293T Protein-Complementation Assay for Androgen Receptor/SRC-1 Co-activator (AID 2283354; active = hit-call score of the fitted dose curve at least 0.9, where 1 is the maximum;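 note: hits raise the complementation signal above DMSO so AC50 marks enhancers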)
Conditions: not given
Method in brief: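 Split-Venus PCA, stable HEK293T, AR/SRC-1 fusions; 8 h exposure. Readout: 488nm N/C fluorescence ratio, ≥400 cells/image; fitted upward vs DMSO baseline.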

Compound | outcome
CN(C)N | inactive
Cc1ccc(C)c2ccccc12 | inactive
c1ccc2c(c1)CCCC2 | inactive

Target: Estrogen receptor beta (Homo sapiens) (UniProt Q92731)
Sequence (Q92731 whole entry, looked up): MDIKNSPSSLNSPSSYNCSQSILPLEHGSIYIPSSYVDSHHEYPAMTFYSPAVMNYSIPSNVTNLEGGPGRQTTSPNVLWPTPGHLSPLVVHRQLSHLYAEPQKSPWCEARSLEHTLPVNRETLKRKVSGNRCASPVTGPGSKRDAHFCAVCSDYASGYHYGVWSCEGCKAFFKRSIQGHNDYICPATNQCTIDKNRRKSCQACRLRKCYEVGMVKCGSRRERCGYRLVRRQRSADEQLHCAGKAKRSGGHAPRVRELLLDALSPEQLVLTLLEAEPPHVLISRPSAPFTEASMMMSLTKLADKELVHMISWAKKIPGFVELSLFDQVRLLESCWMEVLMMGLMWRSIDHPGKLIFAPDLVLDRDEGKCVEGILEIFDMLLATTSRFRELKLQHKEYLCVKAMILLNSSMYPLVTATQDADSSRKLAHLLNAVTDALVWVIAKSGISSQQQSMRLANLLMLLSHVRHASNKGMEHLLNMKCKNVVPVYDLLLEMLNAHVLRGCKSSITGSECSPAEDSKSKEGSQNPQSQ
Assay: OT_ER_ERbERb_0480: Odyssey Thera (OT) 8-hour HEK293T Protein-Complementation Assay for Estrogen Receptor-beta/-beta Homodimer (AID 2283357; active = hit-call score of the fitted dose curve at least 0.9, where 1 is the maximum;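 note: active means signal gain over DMSO baseline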)
Conditions: not given
Method in brief: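 Homodimerization of ER-beta LBD measured by protein-fragment complementation in HEK293T; 8 h dosing; fixed, Draq5 counterstain; fluorescence intensity gain over DMSO baseline, positive fitting direction; laser scanning cytometry.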

Compound | outcome | AC50
O=C(NC(=O)c1c(F)cccc1F)Nc1ccc(Oc2ccc(C(F)(F)F)cc2Cl)cc1F | inactive | 
CC(=O)C=Cc1ccccc1 | inactive | 
CCC(=O)c1ccc(Cl)cc1 | inactive | 
CN(C)N | inactive | 
Nc1ccc(Cl)c(Cl)c1 | inactive | 
O=C(O)CCl | inactive | 
Nc1cc(Cl)cc(Cl)c1 | inactive | 
O=[N+]([O-])c1ccc(Cl)cc1 | inactive | 
Cc1ccc(C)c2ccccc12 | inactive | 
CC(=O)c1cc2c(cc1C)C(C)(C)C(C)CC2(C)C (stereo unspecified) |  | 5.28 µM (active)
c1ccc2c(c1)CCCC2 | inactive | 
CCOC(=O)C1OC1(C)c1ccccc1 (stereo unspecified) | inactive | 
CC(C)[C@@H](C(=O)O[C@@H](C#N)c1cccc(Oc2ccccc2)c1)c1ccc(Cl)cc1 | inactive | 
C=CC(=O)OCCO | inactive | 
CCCCCCCCCCCCCCCC[N+](C)(C)C | inactive | 
